Experimental data taken from PubChem BioAssay (EPA / NIEHS).
Active and inactive are the calls of the source. Rule for the calls: active = hit-call score of the fitted dose curve at least 0.9, where 1 is the maximum; inactive = score below 0.9.

What was measured:
Settings in all cases: mRNA level, 48 h; actives raise or lower the signal
[1] = read-out: ABC Transporter (ABCB1), ABCB1 (gene 5243); test: LTEA_HepaRG_ABCB1: Life Technologies and Expression Analysis (LTEA) Assay for ABC Transporter (ABCB1) using HepaRG (AID 2283460)
Outline: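 ABCB1 transcript level measured by TaqMan qRT-PCR against three housekeeping genes after 48 h chemical exposure of differentiated HepaRG cells. Top concentration 100 uM, half-log steps, eight points, 0.5% DMSO vehicle; bidirectional fit relative to DMSO.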

[2] = read-out: growth arrest and DNA damage 45 (GADD45B), GADD45B (gene 4616); test: LTEA_HepaRG_GADD45B: Life Technologies and Expression Analysis (LTEA) Assay for growth arrest and DNA damage 45 (GADD45B) using HepaRG (AID 2283461)
Outline: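 Differentiated HepaRG cells, plated 48 h then switched to serum-free induction medium, were exposed 48 h in duplicate to eight half-log concentrations from 100 uM in 0.5% DMSO; mRNA quantified by qRT-PCR, normalized to ACTB/GAPDH/POLR2A, bidirectional fit versus DMSO.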

[3] = read-out: ABC Transporter (ABCC3), ABCC3 (gene 8714); test: LTEA_HepaRG_ABCC3: Life Technologies and Expression Analysis (LTEA) Assay for ABC Transporter (ABCC3) using HepaRG (AID 2283462)
Outline: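 HepaRG cells in serum-free induction medium were exposed for 48 h in duplicate to 8-point half-log concentrations topping at 100 uM in 0.5% DMSO. ABCC3 mRNA was measured by qRT-PCR normalized to ACTB, GAPDH and POLR2A, with bidirectional fitting versus DMSO.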

[4] = read-out: ABC Transporter (ABCC2), ABCC2 (gene 1244); test: LTEA_HepaRG_ABCC2: Life Technologies and Expression Analysis (LTEA) Assay for ABC Transporter (ABCC2) using HepaRG (AID 2283464)
Outline: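 HepaRG cells were plated 48 h, switched to serum-free induction medium, then exposed in duplicate for 48 h to 8 concentrations (top 100 uM, half-log steps, 0.5% DMSO). ABCC2 mRNA was measured by qRT-PCR normalized to ACTB/GAPDH/POLR2A; bidirectional fitting versus DMSO.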

[5] = read-out: Broad substrate specificity ATP-binding cassette transporter ABCG2 (Homo sapiens) (UniProt Q9UNQ0); test: LTEA_HepaRG_ABCG2: Life Technologies and Expression Analysis (LTEA) Assay for ABC Transporter (ABCG2) using HepaRG (AID 2283465)
Outline: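 ABCG2 transcript was quantified by TaqMan qRT-PCR against three housekeeping genes in HepaRG cells. Cells were treated in duplicate for 48 h across an 8-point half-log series up to 100 uM, with 0.5% DMSO vehicle. Gain or loss versus DMSO was fit.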

[6] = read-out: ATP-citrate lyase (ACLY), ACLY (gene 47); test: LTEA_HepaRG_ACLY: Life Technologies and Expression Analysis (LTEA) Assay for ATP-citrate lyase (ACLY) using HepaRG (AID 2283466)
Outline: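 ACLY mRNA quantified by qRT-PCR on Fluidigm arrays against three housekeeping genes, after 48 h chemical treatment of HepaRG cells (top concentration 100 uM, half-log steps, 0.5% DMSO vehicle). Up- or down-regulation fitted relative to DMSO.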

[7] = read-out: Peroxisomal acyl-coenzyme A oxidase 1 (ACOX1) gene, ACOX1 (gene 51); test: LTEA_HepaRG_ACOX1: Life Technologies and Expression Analysis (LTEA) Assay for Peroxisomal acyl-coenzyme A oxidase 1 (ACOX1) gene using HepaRG (AID 2283467)
Outline: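 ACOX1 transcript levels were quantified by TaqMan qRT-PCR against three housekeeping genes after 48 h chemical exposure of differentiated human HepaRG cells. Exposure used eight half-log steps topping at 100 uM, 0.5% DMSO vehicle, in duplicate. Bidirectional curve fits were made relative to DMSO.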

[8] = read-out: Alkaline Phosphatase, Placental (ALPP) gene, ALPP (gene 250); test: LTEA_HepaRG_ALPP: Life Technologies and Expression Analysis (LTEA) Assay for Alkaline Phosphatase, Placental (ALPP) gene using HepaRG (AID 2283468)
Outline: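 Differentiated human HepaRG cells were plated and cultured 48 h, then exposed in duplicate for 48 h in serum-free induction medium to eight half-log concentrations from 100 uM in 0.5% DMSO. ALPP mRNA was measured by TaqMan qRT-PCR, normalized to ACTB, GAPDH, POLR2A.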

[9] = read-out: Bcl-2 (BAD) gene, BAD (gene 572); test: LTEA_HepaRG_BAD: Life Technologies and Expression Analysis (LTEA) Assay for Bcl-2 (BAD) gene using HepaRG (AID 2283469)
Outline: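 Read-out: qRT-PCR of BAD mRNA, normalized to three housekeeping genes. Human HepaRG cultures got 48 h chemical exposure in 0.5% DMSO, duplicate eight-point half-log series topping at 100 uM. Gain or loss of signal fitted versus DMSO vehicle.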

[10] = read-out: Bcl-2 (BAX) gene, BAX (gene 581); test: LTEA_HepaRG_BAX: Life Technologies and Expression Analysis (LTEA) Assay for Bcl-2 (BAX) gene using HepaRG (AID 2283470)
Outline: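 Human HepaRG cells treated in duplicate for 48 h across eight concentrations (max 100 uM, 0.5% DMSO); BAX expression measured by qRT-PCR.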

[11] = read-out: adenosine kinase (ADK) gene, ADK (gene 132); test: LTEA_HepaRG_ADK: Life Technologies and Expression Analysis (LTEA) Assay for adenosine kinase (ADK) gene using HepaRG (AID 2283471)
Outline: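 Following 48 h exposure of HepaRG cells in 0.5% DMSO (top concentration 100 uM, duplicate wells), ADK mRNA induction or suppression was measured by qRT-PCR, normalised to ACTB/GAPDH/POLR2A, and fitted bidirectionally relative to vehicle.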

[12] = read-out: Alpha-fetoprotein (AFP) gene, AFP (gene 174); test: LTEA_HepaRG_AFP: Life Technologies and Expression Analysis (LTEA) Assay for Alpha-fetoprotein (AFP) gene using HepaRG (AID 2283472)
Outline: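 Measures AFP mRNA change in HepaRG after 48 h chemical exposure (8 half-log concentrations, highest 100 uM, 0.5% DMSO). Fold change relative to DMSO, fitted in both directions.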

[13] = read-out: BCL2L11 (gene 10018); test: LTEA_HepaRG_BCL2L11: Life Technologies and Expression Analysis (LTEA) Assay for Bcl-2 (BCL2L11) gene using HepaRG (AID 2283473)
Outline: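 Differentiated human HepaRG cells in serum-free induction medium were exposed in duplicate for 48 h to eight concentrations (top 100 uM, half-log steps, 0.5% DMSO). BCL2L11 mRNA was quantified by TaqMan qRT-PCR, normalized to ACTB/GAPDH/POLR2A, bidirectional fit versus DMSO.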

[14] = read-out: Apolipoprotein A-V (APOA5) gene, APOA5 (gene 116519); test: LTEA_HepaRG_APOA5: Life Technologies and Expression Analysis (LTEA) Assay for Apolipoprotein A-V (APOA5) gene using HepaRG (AID 2283474)
Outline: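 Differentiated human HepaRG cells were exposed in duplicate for 48 h to eight half-log concentrations from 100 uM in 0.5% DMSO. APOA5 mRNA was quantified by TaqMan qRT-PCR, normalized to ACTB, GAPDH and POLR2A, and fitted bidirectionally against DMSO.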

[15] = read-out: Apoptosis regulator Bcl-2 (Homo sapiens) (UniProt P10415); test: LTEA_HepaRG_BCL2: Life Technologies and Expression Analysis (LTEA) Assay for Bcl-2 gene using HepaRG (AID 2283475)
Outline: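 Each chemical was tested in duplicate on HepaRG cultures held in serum-free induction medium for 48 h, highest concentration 100 uM with half-log dilutions. Transcript levels came from multiplexed qRT-PCR, normalised to housekeeping genes; activity was scored in either direction relative to DMSO.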

[16] = read-out: Bcl-2 (BID) gene, BID (gene 637); test: LTEA_HepaRG_BID: Life Technologies and Expression Analysis (LTEA) Assay for Bcl-2 (BID) gene using HepaRG (AID 2283476)
Outline: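 Assay used HepaRG hepatic cells treated 48 h in serum-free medium with half-log dilutions from 100 uM. Endpoint: BID mRNA, qRT-PCR, normalized to ACTB/GAPDH/POLR2A.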

[17] = read-out: Caspase-3 (Homo sapiens) (UniProt P42574); test: LTEA_HepaRG_CASP3: Life Technologies and Expression Analysis (LTEA) Assay for cysteine-aspartic acid protease (CASP3) using HepaRG (AID 2283477)
Outline: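 Differentiated human HepaRG cells in serum-free induction medium were exposed 48 h to 8-point half-log concentrations from 100 uM (0.5% DMSO vehicle). CASP3 mRNA was measured by qRT-PCR, normalised to ACTB, GAPDH and POLR2A, with bidirectional fitting against DMSO.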

[18] = read-out: Cytochrome P450 (CYP24A1), CYP24A1 (gene 1591); test: LTEA_HepaRG_CYP24A1: Life Technologies and Expression Analysis (LTEA) Assay for Cytochrome P450 (CYP24A1) using HepaRG (AID 2283478)
Outline: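 Differentiated HepaRG cells, pre-cultured 48 h, were exposed in duplicate for 48 h in serum-free induction medium to 8 half-log concentrations (top 100 uM, 0.5% DMSO). CYP24A1 mRNA was quantified by TaqMan qRT-PCR, normalized to ACTB/GAPDH/POLR2A, fitted bidirectionally versus DMSO.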

[19] = read-out: Cytochrome P450 (CYP1A2), CYP1A2 (gene 1544); test: LTEA_HepaRG_CYP1A2: Life Technologies and Expression Analysis (LTEA) Assay for Cytochrome P450 (CYP1A2) using HepaRG (AID 2283479)
Outline: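 Differentiated human HepaRG cells in serum-free induction medium were exposed in duplicate for 48 h to 8-point half-log concentrations up to 100 uM in 0.5% DMSO. CYP1A2 mRNA measured by qRT-PCR, normalized to ACTB, GAPDH, POLR2A; bidirectional fit vs DMSO.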

Measured: AC50

Sequence of Caspase-3 (Homo sapiens) (P42574 whole entry, looked up): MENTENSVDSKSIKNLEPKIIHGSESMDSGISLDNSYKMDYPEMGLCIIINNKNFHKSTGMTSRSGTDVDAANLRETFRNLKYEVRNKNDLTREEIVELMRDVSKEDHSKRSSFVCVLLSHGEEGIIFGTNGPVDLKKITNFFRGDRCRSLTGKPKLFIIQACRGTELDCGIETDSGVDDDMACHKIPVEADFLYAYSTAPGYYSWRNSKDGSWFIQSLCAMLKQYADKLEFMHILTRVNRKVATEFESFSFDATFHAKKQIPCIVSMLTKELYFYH
Sequence of Broad substrate specificity ATP-binding cassette transporter ABCG2 (Homo sapiens) (Q9UNQ0 whole entry, looked up): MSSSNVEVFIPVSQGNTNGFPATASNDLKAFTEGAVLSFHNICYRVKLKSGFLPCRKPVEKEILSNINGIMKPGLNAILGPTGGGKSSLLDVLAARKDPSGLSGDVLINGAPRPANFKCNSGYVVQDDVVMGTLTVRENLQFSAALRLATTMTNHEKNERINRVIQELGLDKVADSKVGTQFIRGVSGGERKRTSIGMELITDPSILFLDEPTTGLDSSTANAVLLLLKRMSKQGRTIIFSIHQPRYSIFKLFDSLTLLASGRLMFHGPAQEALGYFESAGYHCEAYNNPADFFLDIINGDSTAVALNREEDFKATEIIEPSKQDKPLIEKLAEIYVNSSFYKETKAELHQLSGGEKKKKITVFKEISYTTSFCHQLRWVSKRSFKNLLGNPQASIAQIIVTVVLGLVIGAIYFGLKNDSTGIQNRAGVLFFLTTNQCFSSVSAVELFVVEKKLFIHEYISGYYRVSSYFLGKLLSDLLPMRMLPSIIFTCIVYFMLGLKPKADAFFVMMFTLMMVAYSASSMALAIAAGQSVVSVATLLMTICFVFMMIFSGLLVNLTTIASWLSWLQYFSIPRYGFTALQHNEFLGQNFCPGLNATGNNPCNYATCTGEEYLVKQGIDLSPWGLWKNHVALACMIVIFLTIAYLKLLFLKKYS
Sequence of Apoptosis regulator Bcl-2 (Homo sapiens) (P10415 whole entry, looked up): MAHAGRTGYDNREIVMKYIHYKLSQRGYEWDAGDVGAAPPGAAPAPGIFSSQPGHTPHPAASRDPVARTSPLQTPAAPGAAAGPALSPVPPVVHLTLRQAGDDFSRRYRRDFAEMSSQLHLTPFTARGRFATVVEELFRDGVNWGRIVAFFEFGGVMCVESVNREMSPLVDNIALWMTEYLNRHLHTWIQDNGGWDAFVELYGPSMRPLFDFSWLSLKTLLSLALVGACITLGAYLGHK

OCCOc1ccccc1
inactive: all assays above

CCOCN(C(=O)CCl)c1c(C)cccc1CC
active: [2] 75.5 µM | [7] 78.9 µM | [12] 93.3 µM
not listed: [13] | [14]
inactive: all other assays above

CCCN(CCC)c1c([N+](=O)[O-])cc(C(F)(F)F)cc1[N+](=O)[O-]
active: [19] 32.3 µM
not listed: [13] | [14]
inactive: all other assays above

O=C(O)CCCOc1ccc(Cl)cc1Cl
active: [5] 11.6 µM | [6] 50.8 µM | [7] 20.5 µM | [11] 50.8 µM | [19] 73.8 µM
not listed: [13] | [14]
inactive: all other assays above

COP(=S)(OC)Oc1ccc(SC)c(C)c1
active: [5] 31.8 µM | [12] 10.3 µM | [19] 35 µM
not listed: [13] | [14]
inactive: all other assays above

COP(=O)(OC)OC=C(Cl)Cl
not listed: [13] | [14]
inactive: all other assays above
